Some test systems named below: SR leukemia; RPMI-8226 leukemia; OVCAR-8 ovarian; OVCAR-5 ovarian; OVCAR-4 ovarian; SK-OV-3 ovarian; IGROV1 ovarian; OVCAR-3 ovarian; HS 578T breast; NCI/ADR-RES ovarian; T-47D breast; BT-549 breast; MDA-MB-435 melanoma; SW-620 colon; MCF7 breast; HCT-116 colon; HCC-2998 colon; KM12 colon.
What all share (experiment): NCI-60 one-dose screen, 48 h (100 = growth as untreated, 0 = no growth, -100 = all killed)
What all share (details): 10 µM

Compounds without any hit were thinned out: in the full panel of roughly 83,000, 20% have a hit.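 The endpoint reported here, percent growth, reads 100 for growth as untreated, 0 for no net growth and -100 for all cells dead.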 Unmarked numbers belong to inactive results. The source made the active and inactive calls. Rule for the calls: active = growth percent below 10; inactive = the rest.

The text below walks through data of PubChem BioAssay (NCI).

Regarding `CCC(O)c1ccc(Br)cc1NC(=O)c1cccc(Cl)c1` (centres undefined), the growth is 8.25% (active) with SR leukemia; 18.2% with RPMI-8226 leukemia; 13.9% with OVCAR-8 ovarian; 50.4% in the experiment on OVCAR-5 ovarian; 24.9% with OVCAR-4 ovarian; 34% in the experiment on SK-OV-3 ovarian. For the same compound, the growth with IGROV1 ovarian was 10.4%; with OVCAR-3 ovarian, 33.8%; in the experiment on HS 578T breast it was 51%; in the experiment on NCI/ADR-RES ovarian, 5.46% (active); with T-47D breast, 20.8%; in the experiment with BT-549 breast, 42.7%. Further, the growth in the experiment on MDA-MB-435 melanoma is 16.9%; with SW-620 colon it was 13.8%; in the experiment on MCF7 breast it was 14.4%; with HCT-116 colon, 20.7%; in the experiment with HCC-2998 colon, 19.1%; with KM12 colon, 26.3%.

With `CC1=CSC2=NC(c3ccc(Cl)c(Cl)c3)=CC(c3ccc(Cl)cc3)N12` (centres undefined), the growth in the experiment with SR leukemia is 0.606% (active); with RPMI-8226 leukemia, 82.3%; in the experiment with OVCAR-8 ovarian, 29.1%; in the experiment with OVCAR-5 ovarian, 91.8%; with OVCAR-4 ovarian, 62.5%; with SK-OV-3 ovarian, -19.9% (active). In addition, the growth is -52% (active) with IGROV1 ovarian; 18% in the experiment with OVCAR-3 ovarian; -1.12% (active) in the experiment with HS 578T breast; 92.9% in the experiment with NCI/ADR-RES ovarian; 21.3% with T-47D breast; 7.99% (active) in the experiment on BT-549 breast. Moreover, the growth was 10.4% in the experiment with MDA-MB-435 melanoma; 26.4% in the experiment on SW-620 colon; 54.3% in the experiment with MCF7 breast; 3.71% (active) with HCT-116 colon; 100% with HCC-2998 colon; 56.8% in the experiment on KM12 colon.

As for `CC(=O)n1nc(C(=O)OC(C)(C)C)c2cc(F)c(F)cc21`, the growth in the experiment with SR leukemia is 104%; in the experiment on RPMI-8226 leukemia it was 89.1%; in the experiment on OVCAR-8 ovarian it was 105%; in the experiment with OVCAR-5 ovarian, 104%; with OVCAR-4 ovarian, 98.5%; in the experiment with SK-OV-3 ovarian it was 114%. In addition, the growth was 97.5% in the experiment on IGROV1 ovarian; 96.8% in the experiment on OVCAR-3 ovarian; 106% with HS 578T breast; 98.3% in the experiment on NCI/ADR-RES ovarian; 104% in the experiment on T-47D breast; 119% in the experiment on BT-549 breast. Besides, the growth in the experiment with MDA-MB-435 melanoma was 95.9%; in the experiment with SW-620 colon, 94.1%; in the experiment with MCF7 breast it was 99.2%; in the experiment with HCT-116 colon, 95%; in the experiment with HCC-2998 colon, 102%; in the experiment on KM12 colon it was 90%.

Turning to `CCN(CC)CCOC(=O)c1ccc(N=Nc2ccc(O)c(OC)c2)cc1`, the growth in the experiment on SR leukemia was 84.8%; in the experiment on RPMI-8226 leukemia it was 99.7%; in the experiment on OVCAR-8 ovarian, 95.1%; in the experiment with OVCAR-5 ovarian, 95.4%; with OVCAR-4 ovarian, 111%; in the experiment on SK-OV-3 ovarian, 105%. For the same compound, the growth with IGROV1 ovarian was 104%; in the experiment on OVCAR-3 ovarian it was 98.6%; in the experiment on HS 578T breast it was 98.7%; in the experiment with NCI/ADR-RES ovarian, 101%; in the experiment on T-47D breast, 86.6%; in the experiment with BT-549 breast, 101%. In addition, the growth with MDA-MB-435 melanoma was 103%; in the experiment with SW-620 colon it was 103%; in the experiment with MCF7 breast, 95.6%; in the experiment with HCT-116 colon, 93.9%; in the experiment on HCC-2998 colon, 103%; with KM12 colon it was 103%.

In the case of `Cc1cc2cc3c(=O)[nH]c(=O)cc-3n(CC(O)C(O)C(O)CO)c2cc1C` (centres undefined), the growth was 111% in the experiment with SR leukemia; 106% in the experiment with RPMI-8226 leukemia; 97.3% with OVCAR-8 ovarian; 106% in the experiment with OVCAR-5 ovarian; 109% in the experiment with OVCAR-4 ovarian; 99.1% with SK-OV-3 ovarian. Also, the growth with IGROV1 ovarian was 112%; with OVCAR-3 ovarian, 103%; in the experiment with HS 578T breast, 101%; in the experiment with NCI/ADR-RES ovarian, 105%; in the experiment on T-47D breast, 95.1%; with BT-549 breast it was 104%. Besides, the growth was 104% with MDA-MB-435 melanoma; 89.8% in the experiment with SW-620 colon; 101% with MCF7 breast; 101% with HCT-116 colon; 109% in the experiment on HCC-2998 colon; 108% in the experiment with KM12 colon.

`CCOC(=O)c1cc(-c2ccccc2)nc(N)n1`: the growth was 106% in the experiment on SR leukemia; 99.6% in the experiment on RPMI-8226 leukemia; 103% in the experiment on OVCAR-8 ovarian; 98.2% in the experiment with OVCAR-5 ovarian; 107% in the experiment with OVCAR-4 ovarian; 103% with SK-OV-3 ovarian. The growth was 103% in the experiment with IGROV1 ovarian; 109% with OVCAR-3 ovarian; 92.5% in the experiment on HS 578T breast; 100% in the experiment on NCI/ADR-RES ovarian; 114% in the experiment with T-47D breast; 103% with BT-549 breast. The growth with MDA-MB-435 melanoma is 102%; in the experiment with SW-620 colon, 103%; with MCF7 breast, 87.6%; in the experiment on HCT-116 colon it was 104%; in the experiment on HCC-2998 colon, 109%; in the experiment with KM12 colon, 110%.

Turning to `Nc1c(CNCc2nnn(Cc3ccccc3)c2N)nnn1Cc1ccccc1`, the growth with SR leukemia is 90%; in the experiment with RPMI-8226 leukemia it was 94.7%; with OVCAR-8 ovarian, 99.8%; in the experiment with OVCAR-5 ovarian it was 95.5%; in the experiment with OVCAR-4 ovarian, 92.1%; in the experiment with SK-OV-3 ovarian, 114%. The growth is 102% in the experiment on IGROV1 ovarian; 107% in the experiment with OVCAR-3 ovarian; 99% in the experiment with HS 578T breast; 97.2% in the experiment with NCI/ADR-RES ovarian; 101% with T-47D breast; 105% in the experiment with BT-549 breast. The growth in the experiment on MDA-MB-435 melanoma was 107%; with SW-620 colon it was 95.9%; in the experiment on MCF7 breast, 101%; in the experiment with HCT-116 colon, 103%; in the experiment with HCC-2998 colon it was 98.7%; in the experiment with KM12 colon, 98.3%.

Consider `CCCn1c(=O)c2c(nc(-c3cccc(OCCCCl)c3)n2C)n(CCC)c1=O`, for which the growth in the experiment with SR leukemia is 59.6%; in the experiment on RPMI-8226 leukemia, 83.9%; in the experiment with OVCAR-8 ovarian, 33.9%; with OVCAR-5 ovarian, 73.1%; in the experiment with OVCAR-4 ovarian it was 0.205% (active); with SK-OV-3 ovarian, 7.41% (active). The growth was 30.2% in the experiment on IGROV1 ovarian; 21.7% with OVCAR-3 ovarian; 31.4% in the experiment with HS 578T breast; 35.9% in the experiment with NCI/ADR-RES ovarian; 15.8% with T-47D breast; 67.9% in the experiment with BT-549 breast. Besides, the growth in the experiment with MDA-MB-435 melanoma is 82.5%; with SW-620 colon, 76.6%; with MCF7 breast, 84.6%; with HCT-116 colon, 36.4%; with HCC-2998 colon, 69.7%; with KM12 colon it was 76.2%.
